Screening data as filed in PubChem.
CD40 NFkB inh = inhibitors of CD40-induced NF-kB signaling, primary screen, BL2 cells, luciferase reporter, single point. CD40L-induced, 4 h. AID 1053188, 2014. inhibition, % at 10 µM. 0.94% of 83,000 active;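 active means mean inhibition of at least 50% with a set share of replicates also reaching that level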;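 further: 0% = neutral control wells and 100% = IKK inhibitor VII at 50 µM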
* marks the source's active call; other numbers are inactive results; [ ] = remark or other dose. The entries come from a sample that favours hits as a whole.

SMILES	CD40 NFkB inh
O=C(COC(=O)c1ccccc1C(=O)c1ccc(Cl)c([N+](=O)[O-])c1)NC1CC1	98*
O=C(NCC[C@@H]1CC[C@H](NC(=O)C2CCCC2)[C@@H](CO)O1)Nc1ccc(Cl)cc1	-20
C[C@@H]1CN(C)C(=O)Cc2cc(N(C)C)ccc2O[C@H]1CN(C)C(=O)OC(C)(C)C	-1
O=C(Nc1cc(F)ccc1F)N[C@H]1CC[C@@H](CC(=O)N2CCc3ccccc3C2)O[C@H]1CO	9[25 µM]
CC(C)(C)c1cc(/C=C(\C#N)C(N)=S)cc(C(C)(C)C)c1O	56*[25 µM]
Cc1ccccc1NC(=O)c1nc(S(C)(=O)=O)ncc1Cl	104*
CC(=O)OC1C(=O)C2(C)C(O)CC3OCC3(OC(C)=O)C2C(OC(=O)c2ccccc2)C2(O)CC(OC(=O)C(O)C(NC(=O)c3ccccc3)c3ccccc3)C(C)=C1C2(C)C (configuration not stated)	4[25 µM]
COc1ccc(NC(=O)Nc2nc(C(N)CC(C)C)cs2)cc1 (configuration not stated)	2
Nc1nc2c(F)cccc2s1	0
O=C(c1ccc(-c2ccc([N+](=O)[O-])cc2)o1)N1CCCCCCC1	-3
C[C@H]1CN([C@@H](C)CO)C(=O)c2cc(NS(=O)(=O)c3ccccc3)ccc2O[C@@H]1CN(C)Cc1ccc(C(=O)O)cc1	-1
CCCNC(=O)N1C[C@H]2[C@@H](c3ccccc31)[C@@H](CO)N2CC1CCCC1	6[25 µM]
O=C(N[C@H]1CC[C@H](CCn2cc(C3CCCC3)nn2)O[C@H]1CO)c1cccnc1	13
Cc1ccccc1S(=O)(=O)N1[C@H](C#N)[C@H](c2ccc(C#CC3CCCCC3)cc2)[C@H]1CO	48*
CCCNC(=O)N1[C@H](CNC(=O)CC)[C@H](c2ccc(C3=CCCC3)cc2)[C@@H]1CO	7
COc1ccc(C=Cc2ccc3ccccc3n2)c(OC)c1	49*
COC(=O)CNC(=O)c1cccc(Cl)c1	13
N#C[C@@H]1[C@H](c2ccc(C#Cc3ccccc3F)cc2)[C@H](CO)N1C(=O)C1CC1	35[25 µM]
C[C@H](CO)N1C[C@H](C)[C@H](CN(C)Cc2cccc(C(=O)O)c2)OCc2ccccc2-c2c(n(C)c3ccccc23)C1=O	-9
COc1cccc(C#Cc2ccc([C@@H]3[C@@H](C#N)N(C(=O)c4ccccn4)[C@@H]3CO)cc2)c1	1[25 µM]
Cc1cccc(-c2ccc([C@@H]3[C@@H](CO)N4CCCCN(S(=O)(=O)c5ccccc5F)C[C@@H]34)cc2)c1	-16[25 µM]
Cc1nc(Nc2nc3ccccc3o2)nc(C)c1C(=O)Nc1ccc(F)cc1	-6
CSc1ncc(Cl)c(C(=O)Nc2nnc(SC)s2)n1	-2
C[C@@H]1CN([C@@H](C)CO)C(=O)c2cccc(NC(=O)c3nc4ccccc4s3)c2O[C@@H]1CN(C)Cc1ccc(C(F)(F)F)cc1	-2[25 µM]
COc1cccc(C#Cc2ccc([C@H]3[C@@H](C#N)N(C(=O)c4ccccn4)[C@@H]3CO)cc2)c1	53*[25 µM]
SMILES	CD40 NFkB inh
COc1ccc(Cl)cc1N(C(C)C(=O)O)S(C)(=O)=O (configuration not stated)	-1
C[C@H]1CN([C@@H](C)CO)C(=O)c2cccc(NC(=O)C3CCOCC3)c2O[C@@H]1CN(C)Cc1ccncc1	-6[25 µM]
Cc1cc(C(=O)NCCCC(=O)O)c(C)o1	25
COCCN(C[C@H]1N[C@H](CO)[C@@H]1c1ccc(-c2cccc(C#N)c2)cc1)C(C)=O	2[25 µM]
COc1ccc(NC(=O)N(C)C[C@H]2OCc3ccccc3-c3c(n(C)c4ccccc34)C(=O)N([C@H](C)CO)C[C@H]2C)cc1	-1
CC1CCN(Cc2nc(Cl)c3c4c(sc3n2)CCC4)CC1	-5
Cc1noc(C)c1S(=O)(=O)N(C)C[C@H]1OCc2ccccc2-c2c(n(C)c3ccccc23)C(=O)N([C@H](C)CO)C[C@H]1C	51*[25 µM]
COc1ccc2c3c([nH]c2c1)[C@H](CO)N(C(=O)Nc1ccc(F)cc1)CC31CN(Cc2cc(F)ccc2F)C1	56*[25 µM]
COc1ccc2c3c(n(C)c2c1)[C@@H](CO)N(C(=O)C1CC1)CC31CCN(C(=O)C2CCOCC2)CC1	0
CCc1cnc(N2[C@@H](C#N)[C@@H](c3ccc(C#CCC4CCCC4)cc3)[C@@H]2CO)s1	16[25 µM]
CC(C)NC(=O)N(C)C[C@@H]1Oc2ccc(NS(C)(=O)=O)cc2CC(=O)N(C)C[C@@H]1C	0
C[C@@H]1CN([C@@H](C)CO)C(=O)c2cc(C3=CCCCC3)cnc2O[C@H]1CN(C)S(=O)(=O)c1cn(C)cn1	-15[25 µM]
C[C@@H]1CN([C@H](C)CO)C(=O)c2c(c3ccccc3n2C)-c2ccccc2CO[C@H]1CN(C)Cc1cccc(O)c1	9
O=C1CCCCC1Sc1nnc(-c2ccc3c(c2)OCO3)o1 (configuration not stated)	95*
OC[C@H]1[C@H](c2ccc(-c3cccc(F)c3)cc2)[C@H]2CN(Cc3cncnc3)CCCCN21	-14[25 µM]
CCCNC(=O)C[C@@H]1CC[C@@H]2[C@H](COc3ccc(NC(=O)NCCC)cc3C(=O)N2C)O1	-2
C[C@H](CO)N1C[C@H](C)[C@@H](CN(C)Cc2ccc(Oc3ccccc3)cc2)Oc2c(NC(=O)CCC(F)(F)F)cccc2C1=O	70*[25 µM]
O=C1C=CC(=O)N1CCCCCCCCCCN1C(=O)C=CC1=O	110*
N#Cc1ccc(-c2ccc3c(c2)[C@H]2[C@H](CCN2C(=O)C2CC2)[C@@H](CO)N3)cc1	68*
Cc1c(CCOC(=O)CC23CC4CC(CC(C)(C4)C2)C3)sc[n+]1CC(=O)c1ccccc1	70*
O=C(Nc1ccccc1)N1CC(=O)N2[C@H](CO)[C@H](c3ccc(C#CC4CCCCC4)cc3)[C@H]2C1	9[25 µM]
N#C[C@@H]1[C@@H](c2ccccc2-c2ccccc2)[C@H](CO)N1C(=O)Cc1ccccc1	7[25 µM]
CCOc1cc(/C=C(/C#N)C(N)=O)cc(CSc2ccccc2)c1O	-10[25 µM]
C[C@@H]1CN([C@@H](C)CO)C(=O)c2c(c3ccccc3n2C)-c2ccccc2CO[C@H]1CN(C)CC1CCCCC1	-3[25 µM]
Fc1ccccc1/C=C1\CCCC2=C1Nc1nnnn1C2c1ccccc1F (configuration not stated)	75*
SMILES	CD40 NFkB inh
CC(C)NC(=O)N(C)C[C@@H]1Oc2ccccc2C(=O)N(C)C[C@@H]1C	-4
O=C(N[C@@H]1CC[C@H](CC(=O)N2CCOCC2)O[C@@H]1CO)c1cccc(F)c1	-1[25 µM]
CC(=O)N/C(N)=N/c1nc(=O)c2ccccc2s1	-97
CCc1csc(N2[C@@H](C#N)[C@@H](c3ccc(C#Cc4ccc(F)cc4)cc3)[C@@H]2CO)n1	20[25 µM]
Cn1cnc([N+](=O)[O-])c1Oc1cccc2ccccc12	29
CNC[C@@H]1OCCCC[C@H](C)Oc2ccc(NS(=O)(=O)c3ccc(F)cc3)cc2C(=O)N([C@H](C)CO)C[C@@H]1C	-8[25 µM]
C[C@@H]1CN([C@@H](C)CO)C(=O)CCCn2cc(nn2)CO[C@H]1CN(C)S(=O)(=O)c1ccc(Oc2ccccc2)cc1	-4
CC1C=NC(S(=O)(=O)N2CC[C@H]3[C@@H](CO)N(C)c4ccc(-c5ccccc5F)cc4[C@H]32)=N1 (some centres not stated)	-19[25 µM]
O=S(=O)(c1ccc(F)cc1)N1CC[C@@H]2[C@H]1c1cc(Br)ccc1N[C@@H]2CO	3
C/C=C/c1ccc([C@H]2[C@@H](CO)N(C(=O)C3CCC3)[C@@H]2CNC(=O)CN(C)C)cc1	3[25 µM]
O=C(Nc1ccccc1F)N1CCCCN2[C@H](C1)[C@@H](c1ccc(/C=C/c3ccccc3)cc1)[C@@H]2CO	-2[25 µM]
CC(C)NC(=O)Nc1cccc2c1O[C@@H](CN(C)C)[C@H](C)CN(C)C2=O	1
NC(=S)NN=Cc1nccc2c(C(F)(F)C(F)(F)C(F)(F)F)cccc12	31
CCS(=O)(=O)N1CCCCN2[C@H](C1)[C@@H](c1ccc(-c3ccc(C#N)cc3)cc1)[C@@H]2CO	13[25 µM]
